These results are taken from ChEMBL document CHEMBL3433997, “St. Jude Leishmania screening dataset” (2016).

What all share (format): functional
In experiment [1] the target is Solute carrier family 2, facilitated glucose transporter member 1 (Homo sapiens) (UniProt P11166). In words: ST_JUDE_LEISH: Cytotoxicity at 2uM final concentration against transgenic Leishmania Mexicana promastigotes LmGLUT1 that are glucose transport deficient and complemented with the human glucose transporter GLUT1. Activity is measured by DNA content using SYBR green in vitro.

In experiment [2] the target is Hexose transporter 1 (Plasmodium falciparum) (UniProt O97467). Briefly: ST_JUDE_LEISH: Cytotoxicity at 2uM final concentration against transgenic Leishmania Mexicana promastigotes LmPfHT that are glucose transport deficient and complemented with the Plasmodium falciparum hexose transporter. Activity is measured by DNA content using SYBR green in vitro.
Experiment [3] has as its target Glucose transporter (Leishmania mexicana) (UniProt O61059). In words: ST_JUDE_LEISH: Cytotoxicity at 2uM final concentration against transgenic Leishmania Mexicana promastigotes LmGT2 that are glucose transport deficient and complemented with the L. Mexicana glucose transporter 2. Activity is measured by DNA content using SYBR green in vitro.

Chain of Solute carrier family 2, facilitated glucose transporter member 1 (Homo sapiens) (P11166 whole entry): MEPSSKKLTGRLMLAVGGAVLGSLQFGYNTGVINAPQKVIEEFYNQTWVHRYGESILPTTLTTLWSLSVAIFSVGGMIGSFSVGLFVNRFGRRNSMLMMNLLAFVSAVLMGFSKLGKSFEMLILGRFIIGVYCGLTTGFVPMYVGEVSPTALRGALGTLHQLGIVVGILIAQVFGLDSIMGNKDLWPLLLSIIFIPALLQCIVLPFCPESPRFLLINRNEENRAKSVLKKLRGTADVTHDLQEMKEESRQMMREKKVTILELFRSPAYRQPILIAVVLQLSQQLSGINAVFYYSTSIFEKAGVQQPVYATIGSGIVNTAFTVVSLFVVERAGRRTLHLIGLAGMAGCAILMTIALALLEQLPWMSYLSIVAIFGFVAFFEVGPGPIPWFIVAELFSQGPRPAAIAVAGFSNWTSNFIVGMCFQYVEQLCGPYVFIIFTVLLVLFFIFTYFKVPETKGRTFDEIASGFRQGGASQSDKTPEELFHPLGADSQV

The inhibition is the change of the read-out against control, counted positive when it falls. On to `Cc1ccccc1CNc1nccc(NCCC(=O)Nc2ccccc2)n1`, for which the inhibition was 4.53% in experiment [1], 2.1% in experiment [2] and 0.01% in experiment [3].
Taken in the same sequence, the figures for `CN1CCN(CCCCCCNc2c3ccccc3nc3ccccc23)CC1` were 27.1%, 19.4% and 10.9%.
In the case of `COc1ccc(C(=O)Nc2cc(Cl)c3c(c2)C2CCCN2CC3)cc1C(F)(F)F` (configuration not stated), the inhibition was 3.22% in experiment [1], 2.02% in experiment [2] and -1.06% in experiment [3].
Taken in the same sequence, the figures for `CN(C)CCOc1cc(NC(=O)Nc2cccc([N+](=O)[O-])c2)ccc1I` were 13%, 14.6% and 15.7%.
Consider `Cc1cc(CN2CCC(C(=O)Nc3ccc(-c4nc5ccccc5[nH]4)cc3)CC2)oc1C`, for which the inhibition in experiment [1] stood at 13.2%; in experiment [2], 16%; in experiment [3], 2.24%.
`Cn1cc(CCNc2ccnc(NCCc3coc4ccccc34)n2)c2ccccc21`: the inhibition in experiment [1] came out at 8.67%; in experiment [2], 6.89%; in experiment [3], 2.14%.
Taken in the same sequence, the figures for `CCCOc1ccc(-c2nonc2NC(=O)c2cccc(OC)c2)cc1OCCC` were 8.68%, 10.9% and 10.5%.
For the molecule `Nc1cnc(C#Cc2cc3ncnc(N(CCN4CCOCC4)c4ccc(OCc5cccc(F)c5)c(Cl)c4)c3s2)cn1`, the inhibition in experiment [1] was 1.16%; in experiment [2], 0.42%; in experiment [3], -3.58%.
Taken in the same sequence, the figures for `COc1cccc(C(=O)NCCc2cccc(Cl)c2)c1Oc1ccccc1` were 1.18%, 2.48% and 1.65%.
With `COCCNCc1ccc(-c2ccc(CNC3CCN(Cc4ccccc4)CC3)cc2)cc1`, the values for the inhibition in experiment [1], in experiment [2] and in experiment [3] were 0.78%, 2.82% and 5.2%, respectively.
For `c1ccc(-c2ccc3c(Nc4ccc5[nH]ccc5c4)ccnc3c2)nc1`, the inhibition is -1.13% in experiment [1], 0.56% in experiment [2] and -0.96% in experiment [3].
For `CN1CCN(CCCNCc2ccccc2-c2cccc(CNCc3ccc4c(c3)OCO4)c2)CC1`, the inhibition in experiment [1] is -1.31%; in experiment [2], -0.45%; in experiment [3], 2.45%.
Turning to `Cc1cc2nc(-c3cc(-c4cccc(NS(C)(=O)=O)c4)cnc3N)[nH]c2cc1C`, the inhibition in experiment [1] is 1.13%; in experiment [2], 0.27%; in experiment [3], 0.05%.
Taken in the same sequence, the figures for `CNC(=O)c1ccccc1Nc1nc(Nc2cccc(CS(C)(=O)=O)c2)ncc1C` were 3.44%, 11.9% and 8.04%.
`COc1ccc2c(=NN=Cc3c(OC)ccc4ccccc34)cc(C)[nH]c2c1`: the inhibition was 2.05% in experiment [1], 2.99% in experiment [2] and 4.08% in experiment [3].
Taken in the same sequence, the figures for `O=C(C=Cc1ccc(-c2nc3ccccc3[nH]2)cc1)NC1CCN(Cc2ccccc2)CC1` were -1.19%, 1.99% and 5.3%.
For `O=C(c1ccc([N+](=O)[O-])o1)N1CCC(c2cn(Cc3cccc(F)c3)c3ccccc23)CC1`, the inhibition in experiment [1] was 50.1%; in experiment [2], 50.9%; in experiment [3], 10.2%.
Taken in the same sequence, the figures for `CN(C)CCCOc1ccc(-c2csc(NC(=N)NCc3ccccc3)n2)cc1` were 1.32%, 6.08% and 3.86%.
In the case of `O=C(Nc1ccc(CN2CCOCC2)cc1)c1ccc(-c2ccc(Cl)cc2)o1`, the inhibition was -0.08% in experiment [1], -0.82% in experiment [2] and -4.75% in experiment [3].
As to `CC(C)(CNCc1ccc(F)c(F)c1)c1nc(-c2ccc(Cl)c(O)c2)c(-c2ccncc2)[nH]1`, the inhibition in experiment [1] is 2.43%; in experiment [2], 0.25%; in experiment [3] it was 0.94%.
Taken in the same sequence, the figures for `CN(C)C(=O)c1ccc(CN(Cc2ccc3c(c2)OCCO3)Cc2ccc3c(c2)OCO3)cc1` were 3.62%, 3.62% and 3.97%.
Turning to `COC(=O)Nc1ccc(-c2ccc(C(=O)NC3CCN(C[C@H](O)c4ccnc5ccc(OC)cc45)CC3)cc2)c(C)c1`, the inhibition in experiment [1] was 0.51%; in experiment [2] it was 0.01%; in experiment [3], -1.03%.
Taken in the same sequence, the figures for `O=C(Cc1ccccc1)NC(c1ccccc1)c1ccc2cccnc2c1O` (configuration not stated) were 2.31%, 0.51% and -1.17%.
Taken in the same sequence, the figures for `CCOc1cc(C(=O)Nc2ccccc2N2CCN(S(C)(=O)=O)CC2)cc(OCC)c1OCC` were 3.72%, 3.96% and 3.43%.
Taken in the same sequence, the figures for `CCN(CCCN1CCCCC1)c1cc(C)nc(Nc2cc(Br)ccc2C)n1` were -1.93%, -0.61% and -0.36%.
As to `Cc1ccc(C2=NNC3(S2)C(=O)N(C)c2ccccc23)cc1` (configuration not stated), the inhibition in experiment [1] is 5.66%; in experiment [2] it was 8.24%; in experiment [3], 9.09%.
Taken in the same sequence, the figures for `O=C1O[C@H](c2ccccc2)[C@H](c2ccccc2)N(C(=O)OCc2ccccc2)[C@H]1Cc1ccccc1C1CCCC1` were 1.05%, 2.14% and 1.27%.
On to `N=C(N)NC(=O)Nc1cc(F)c(Cl)c(Cl)c1`, for which the inhibition in experiment [1] worked out at 12.8%; in experiment [2], 10.5%; in experiment [3], 6.35%.
Take `Cc1[nH]c(C)c(-c2ccc(C#Cc3ccc(F)cc3F)cc2)c(=O)c1Br`: the values for the inhibition in experiment [1], in experiment [2] and in experiment [3] were -0.29%, 1.21% and 0.22%, respectively.
Taken in the same sequence, the figures for `O=C(Nc1cccc(-c2ccc(-c3nc4cc(C(F)(F)F)ccc4[nH]3)cc2)c1)c1ccoc1` were -0.21%, 1.44% and 0.98%.
Taken in the same sequence, the figures for `Cc1nc(N)nc(N)c1-c1ccc2ccccc2c1` were -1.96%, -1.02% and -2.1%.
Taken in the same sequence, the figures for `CC(=O)c1ccc(NC(=O)Nc2ccc(N(C)c3ccnc(Nc4cccc(CS(C)(=O)=O)c4)n3)cc2)cc1` were -0.18%, 0.54% and 4.04%.
As for `O=C(Nc1ccc(OC2CCN(Cc3ccccc3)C2)c(Cl)c1)c1cccs1` (configuration not stated), the inhibition in experiment [1] was found to be 1.18%; in experiment [2], 1.06%; in experiment [3], 1.66%.
As to `CCc1c(C)nc(-n2nc(C)cc2NC(=O)CC(c2ccccc2)c2ccccc2)[nH]c1=O`, the inhibition was -2.32% in experiment [1], -2.23% in experiment [2] and -4.35% in experiment [3].
